Assay results published in PubChem BioAssay.

Assay: inhibitors of Sendai virus-induced IRF3 signaling, primary screen, TLR/RLR signaling modifier project, cell-based, Sendai virus stimulus, luciferase, 10K MLSCN set (AID 602276);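 note: firefly luciferase from ISG56 promoter only with Renilla not read in this screen; 0% = Sendai virus plus DMSO and 100% = medium plus DMSO without virus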
Settings: HEK293 RL24 IRF3 luciferase reporter, at 10 µM, stronger effect = higher value;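 active = inhibition at or above 50% at 10 µM; inactive = inhibition below 50%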

inhibition, inactive:
CCCNC(=O)NC1C(NC(=O)NCCC)N(C)C(=O)N1C (stereo not given) -0.304%
COc1ccccc1NC(=O)C(C)NS(=O)(=O)c1ccc(F)cc1 (stereo not given) 3.7%
Cc1oc(-c2ccccc2F)nc1CS(=O)(=O)CC(=O)N1CCN(Cc2ccccc2)CC1 6.04%
CCCOC(=O)c1[nH]c2c(c1C)C(=O)CC(c1ccc(OC)c(OC)c1)C2 (stereo not given) -11.5%
N#Cc1c(-c2ccccc2)nc(N2CCCCCC2)[nH]c1=O 6.52%
CCOc1ccc(-n2cc(C(=O)N3CCN(C)CC3)c3cc(OC)c(OC)cc3c2=O)cc1 -29.8%
Cc1ccc(CCNC(=O)C2CCCN(S(=O)(=O)c3cnc[nH]3)C2)cc1 (stereo not given) 1.87%
Cc1cnc(C(=O)Nc2nnc(C(C)C)s2)cn1 -25.1%
COc1ccccc1NC(=O)Cn1nnc(-c2ccccc2NC(=O)c2ccco2)n1 16.8%
O=C1CCc2cc(S(=O)(=O)N3CCC(C(=O)NCc4ccccn4)CC3)ccc2N1 13.9%
COc1ccc(OCCSc2nc3ccccc3n2CC(=O)O)cc1 16.6%
Cc1cccc(C(OC(=O)c2ccco2)C(=O)NCc2ccccc2)n1 (stereo not given) -5.03%
CCCCN(CC)CCNC(=O)c1cc2c(C)nc3ccccc3c2o1 5.91%
O=C(NC1CCCC1)C(c1ccco1)N(Cc1ccccc1)C(=O)c1csnn1 (stereo not given) 17.4%
CC(C)(C)NC(=O)NC(=O)COc1ccccc1C#N 2.8%
COc1cccc2cc(C(=O)C3=C(O)C(=O)N(CCCN4CCOCC4)C3c3ccncc3)oc12 (stereo not given) -11.8%
CCOC(=O)N1CCN(c2cc(=O)n(-c3ccccc3Cl)c(=O)[nH]2)CC1 -11.4%
Cn1nnnc1SCC(=O)N1CCN(c2cccc(Cl)c2)CC1 7.81%
CCOc1ccccc1OCC(=O)NCc1ccco1 11.5%
CCN1C(=O)C(C(=O)Nc2ccc(OC)cc2)C2CC1(C)Oc1ccccc12 (stereo not given) -34.3%
O=C(Nc1ccc(Cl)cn1)c1cccnc1 -14%
CCOC(=O)CSc1nc2c(c(-c3ccc(C)o3)c1C#N)CCCC2 10.2%
CCn1c(Cc2ccccc2)nnc1SCC(=O)Nc1cc(C)on1 -8.42%
Cn1c(=O)[nH]c(=O)c2[nH]c(NCCCN3CCOCC3)nc21 9.97%
CC1CCN(Cc2nc3c(c(=O)n(C)c(=O)n3C)n2Cc2cccc3ccccc23)CC1 13.1%
Fc1cccc2sc(N3CCOCC3)nc12 -10.5%
Cc1cc(NC(=O)CSc2nc3c(c(=O)n2Cc2ccccc2)SC(C)C3)no1 (stereo not given) -14.3%
Clc1ccc(CSc2nnc(Cn3cnc4ccccc43)o2)cc1 -20.9%
O=C1c2ccccc2NC2CCCCCN12 (stereo not given) -2.99%
CCOc1ccc(-c2cc(C(=O)N3CCN(c4ccccn4)CC3)c3ccccc3n2)cc1 34%
COc1ccc(Cn2nnnc2C(c2cccs2)N2CCOCC2)cc1 (stereo not given) -1.07%
CN1C(=O)CC(N2CCC(C(N)=O)(N3CCCCC3)CC2)C1=O (stereo not given) 15%
CC1CCCN(C(=O)c2cc3c(-c4ccc(Cl)cc4)nn(C)c3s2)C1 (stereo not given) 7.9%
CCN1CCN(Cc2nc3c(c(=O)[nH]c(=O)n3C)n2Cc2ccccc2Cl)CC1 9.74%
CS(=O)(=O)c1ccc2nc(NC(=O)C3C4C=CC(C4)C3C(=O)O)sc2c1 (stereo not given) 1.15%
NC(=O)c1c(NC(=O)CN2CCCC2)sc2c1CCCC2 -25.4%
CCOc1ccc(C(=O)CN2CCN(S(=O)(=O)c3ccc(OC)cc3)CC2)cc1 -2.61%
O=C1NC(=O)C(CC(=O)N(Cc2ccco2)C2(C(=O)NC3CCCC3)CCCCC2)N1 (stereo not given) -0.4%
COCCn1c(SCC(=O)Nc2cccc(OC)c2)nnc1-c1ccc(Cl)cc1 16.4%
CN(C)c1nc(Oc2ccc(=O)n(C)n2)nc(N2CCOCC2)n1 16.8%
